Experimental data published in PubChem BioAssay (NCI).
The panel holds about 79,000 compounds, 15% with a hit somewhere; the sample as a whole holds those more often. Rule as the data show it: active = growth inhibition above about 70%; inactive = the rest.

Tests used:
[1] = NCI Yeast Anticancer Drug Screen. Data for the rad50 strain (AID 155);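 also: 0% = growth of vehicle-only cultures of the same strain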; conditions: S. cerevisiae rad50 strain growth inhibition; at 50.0 µM; hits give high values
Procedure, shortened: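 Compounds were tested on a yeast strain with an engineered DNA damage repair alteration; the reported value is growth inhibition normalised to vehicle treatment.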

[2] = NCI Yeast Anticancer Drug Screen. Data for the mec2-1 strain (AID 157); conditions: S. cerevisiae mec2-1 strain, at 50.0 µM, hits give high values
Procedure, shortened: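 Yeast mec2-1 mutant treated with compound. Readout: growth inhibition vs vehicle controls.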

[3] = NCI Yeast Anticancer Drug Screen. Data for the sgs1 mgt1 strain (AID 161);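 also: 0% = growth of cultures given vehicle only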; conditions: S. cerevisiae sgs1 mgt1 strain, at 50.0 µM, hits give high values
Procedure, shortened: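 Mutant yeast exposed to compound; growth scored against vehicle-only wells.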

[4] = NCI Yeast Anticancer Drug Screen. Data for the cln2 rad14 strain (AID 165);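 also: 0% = growth equal to vehicle treated cultures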; conditions: S. cerevisiae cln2 rad14 strain, at 50.0 µM, hits give high values
Procedure, shortened: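 cln2 rad14 yeast strain; compound exposure; growth inhibition read vs vehicle controls.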

[5] = NCI Yeast Anticancer Drug Screen. Data for the bub3 strain (AID 167); conditions: S. cerevisiae bub3 mutant strain, at 50.0 µM, hits give high values
Procedure, shortened: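 Growth of a checkpoint-deficient yeast mutant is measured after compound exposure. Values represent inhibition relative to vehicle.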

[6] = NCI Yeast Anticancer Drug Screen. Data for the mlh1 rad18 strain (AID 175); conditions: S. cerevisiae mlh1 rad18 strain growth inhibition; at 50.0 µM; hits give high values
Procedure, shortened: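 Yeast w/ defined DNA-repair lesions; compound exposure; growth vs vehicle controls → % inhibition.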

Measured: growth inhibition

CCCCCCCCCCC1OCC(C)(C)CO1
inactive: [1] 10.3% | [2] -12.2% | [3] 17.4% | [4] -7.5% | [5] 1.65% | [6] 11.4%

COC(=O)C(CCCCNC(=O)OCc1ccccc1)NC(=O)c1ccc(N(C)C=O)cc1 (stereo unspecified)
inactive: [1] 14.6% | [2] 19.7% | [3] -1.7% | [4] 26.6% | [5] 3.45% | [6] 14.8%

CS(=O)(=O)c1nsc(N)n1
inactive: [1] -14% | [2] -8.6% | [3] -5.25% | [4] 2.15% | [5] -0.1% | [6] 2.7%

O=C(CC(=O)Nc1ccccc1)NNC(c1cc(N=Nc2ccc(Br)cc2)ccc1O)P(O)O (stereo unspecified)
inactive: [1] -4.65% | [2] 6.25% | [3] -10.4% | [4] -3.2% | [5] -14% | [6] -38%

COCC1OCCN1C (stereo unspecified)
inactive: [1] 12.7% | [2] 7.75% | [3] -10% | [4] 17.4% | [5] 5.65% | [6] -32.1%

C#CC(O)C(CC)CCCC (stereo unspecified)
inactive: [1] -11.1% | [2] -46.5% | [3] -14.7% | [4] -10.4% | [5] -12.8% | [6] 13.8%

Cc1[nH]c(=O)n2c(C)nnc2c1C(=O)O
inactive: [1] -5.3% | [2] -4.15% | [3] 1.95% | [4] -10.2% | [5] -2.7% | [6] -1.55%

COC(=O)c1nc(N)nc(C(=O)OC)c1C(=O)c1ccc(F)cc1
inactive: [1] 8.55% | [2] -1% | [3] -12.3% | [4] 5.35% | [5] 9.4% | [6] 20.6%

COc1cc2c3c(c1)nc(C)n3C(=O)C(c1ccccc1)S2 (stereo unspecified)
inactive: [1] -17.6% | [2] -5.3% | [3] -26.3% | [4] 4.1% | [5] 21.6% | [6] -23.6%

NC(N)=NC(N)=Nc1ccc(C(=O)O)cc1
inactive: [1] -7.4% | [2] 5.95% | [3] -26.8% | [4] -29.2% | [5] -68% | [6] -4%

Cc1cc(N=Nc2ccccc2)c2cccnc2c1N
inactive: [1] -3.85% | [2] -4.2% | [3] -7.5% | [4] 11.6% | [5] -5.15% | [6] 14.7%

O=[N+]([O-])c1cc(/C=N/NS(=O)(=O)c2ccc(F)cc2)c(O)c([N+](=O)[O-])c1
inactive: [1] 10.2% | [2] -11.2% | [3] -14.6% | [4] 3.65% | [5] 0.35% | [6] 9%

O=C1CC2C3CC4(OCCO4)C4C3CC2C14 (stereo unspecified)
inactive: [1] 8.25% | [2] 2.45% | [3] 3% | [4] 8.65% | [5] 2.1% | [6] 5.8%

CCC(=O)OCCSCCOC(=O)CC
inactive: [1] 5.65% | [2] 5.65% | [3] -6.4% | [4] -10.3% | [5] -4.4% | [6] -15.8%

O=C(O)C(Nc1ccccc1)c1ccccc1 (stereo unspecified)
inactive: [1] 13.4% | [2] 3.75% | [3] 9.45% | [4] -21.9% | [5] 4.65% | [6] -6.95%

CC1(C)Oc2ccc3c(=O)c(-c4ccccc4)c(-c4ccccc4)oc3c2C1C(=O)O (stereo unspecified)
inactive: [1] 12.5% | [2] -1.35% | [3] -17.6% | [4] 12.8% | [5] 0.25% | [6] 10.8%

CC(C)(C)C(C)(C)CC(N)=O
inactive: [1] 7.25% | [2] -15.7% | [3] -4.3% | [4] -3.6% | [5] 10.9% | [6] -9.1%

CCCCc1c2c(nc3c1CCCC3=O)CCCC2
inactive: [1] 8.7% | [2] 8.45% | [3] 27.4% | [4] 15.8% | [5] 37.9% | [6] -0.8%

COc1ccc(-c2cn3c([nH]c(=O)c4cc(Br)ccc43)c2C#N)cc1
inactive: [1] 5.55% | [2] -5.3% | [3] -3.7% | [4] -5.25% | [5] 2.2% | [6] 16.1%

CCCCn1nnnc1N
inactive: [1] 3.45% | [2] 6.4% | [3] -8.2% | [4] 12% | [5] 17.8% | [6] 6.85%

COc1ccc(-c2cc(C(O)C3CCCCN3)c3ccccc3n2)cc1 (stereo unspecified)
inactive: [1] 4.15% | [2] -42% | [3] -20.9% | [4] 11.7% | [5] -31.1% | [6] -10.1%

CCN(CC)Cc1cc2[nH]c3c4ccc(Cl)cc4ncc3c2cc1OC
inactive: [1] 23.8% | [2] 11.8% | [3] -6.15% | [4] -2.65% | [5] -45.5% | [6] -42.6%

Brc1nc2c3ccccc3ncn2c1Br
inactive: [1] 45.2% | [2] -3.05% | [3] 21.3% | [4] -4.25% | [5] 1.7% | [6] 23.3%

CC1=CC(=O)/C(=C/n2c(=S)[nH]c3ccc([N+](=O)[O-])cc32)C(=O)O1
inactive: [1] 2.1% | [2] -44.7% | [3] -9.5% | [4] 6.85% | [5] 6.6% | [6] -46.3%

CCCCCCCCCO
inactive: [1] 13.7% | [2] -4.8% | [3] 19.9% | [4] 11.3% | [5] 12.8% | [6] 19.3%

CCOC(=O)C1CC(O)c2ccc(Cl)cc2N1 (stereo unspecified)
inactive: [1] 5.45% | [2] 10.2% | [3] 20.6% | [4] 16.1% | [5] 9.6% | [6] 6.15%

COCCNC(C)=O
inactive: [1] 13.8% | [2] 0.7% | [3] 12% | [4] -17.1% | [5] -11.2% | [6] 3.7%

COc1cc([C@@H]2c3cc4c(cc3[C@H](O)[C@H]3COC(=O)[C@@H]23)OCO4)cc(OC)c1OC
inactive: [1] 2.55% | [2] 4.2% | [3] 1.2% | [4] 5.7% | [5] 7.15% | [6] 16.2%

COC1OC(CO)C(O)C(OC(C)=O)C1NC(=O)N(CCCl)N=O (stereo unspecified)
inactive: [1] -4.9% | [2] -13.4% | [3] -6.2% | [4] 7.4% | [5] -7.65% | [6] -8.75%

CCOC(=O)/C(C#N)=C/NC(N)=O
inactive: [1] -2.55% | [2] 3.05% | [3] -10.1% | [4] -10% | [5] 1.95% | [6] -12.6%

CCN(CC)c1ccc(/C=C\c2c(C)cnc3ccccc23)cc1
inactive: [1] 8.85% | [2] 10% | [3] 17.9% | [4] -24.4% | [5] 34.6% | [6] -9.45%

CN(C)c1ccc(Cc2ccc(N(C)C)cc2[N+](=O)[O-])c([N+](=O)[O-])c1
inactive: [1] -4.35% | [2] 11.2% | [3] 19.9% | [4] 6.1% | [5] 15.3% | [6] -1.35%

CCCC(=O)Oc1ccc(CC)cc1
inactive: [1] 25.5% | [2] 15.4% | [3] 8.75% | [4] -20.4% | [5] 14.5% | [6] 20.9%

CCCC(=O)c1ccc2c(c1)CCc1cc(O)ccc1-2
inactive: [1] 13.8% | [2] 1.35% | [3] 12.3% | [4] -5.05% | [5] 23.4% | [6] 1.6%

COC(=O)C(=O)C(C(=O)C(=O)Nc1cc(C)ccc1C)c1nc2ccccc2[nH]c1=O (stereo unspecified)
inactive: [1] 13% | [2] -11.9% | [3] 14.4% | [4] 21.1% | [5] -13.7% | [6] 9.4%

COc1ccc(CCl)c(C)c1OC
inactive: [1] 32.7% | [2] 5.75% | [3] 18.9% | [4] 2.75% | [5] 16.1% | [6] -10.7%

CC(C)(C)OC(=O)NC(Cc1ccccc1)OCc1ccccc1 (stereo unspecified)
inactive: [1] -11.3% | [2] -25.2% | [3] -0.05% | [4] 11.8% | [5] -15.4% | [6] -19.7%

CC(=O)NC(c1ccccc1)(c1ccccc1)c1ccccc1
inactive: [1] 12.1% | [2] 8.15% | [3] 14.8% | [4] 5.2% | [5] 31.1% | [6] 19.5%

CCNCc1cc(Nc2nc(NC3CCC(N(C)C)CC3)c3ccccc3n2)ccc1OC (stereo unspecified)
inactive: [1] 2.4% | [2] 7% | [3] -5.8% | [4] 28.3% | [5] 3.45% | [6] 9%

COc1cccc(/C(Cl)=C(\C=O)c2cccc(OC)c2)c1
inactive: [1] 12.8% | [2] 19.1% | [3] 2.2% | [4] 10.7% | [5] 34% | [6] -10.1%

CC(=O)NC(Cc1ccc(F)cc1)C(=O)O (stereo unspecified)
inactive: [1] -1.75% | [2] -7.85% | [3] -18.1% | [4] -19.7% | [5] -27.6% | [6] -17.9%
